Data as given in the supplement of paper PMC7380943.
Where a name gives a salt, the structure may show the parent alone. ± gives the standard deviation of the averaged measurements.

Each compound was assayed on CLZ3 (HCA2 human fibroblast dual HR-NHEJ reporter) (assay: NHEJ repair efficiency (GFP+ cells) relative to control (log10 fold); higher = more non-homologous end joining). Details: 5 µM; doxycycline 0.5 ug/mL.
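Note: compound given one day ahead of doxycycline, which switches on I-SceI endonuclease to cut the chromosomally integrated reporter and create DSBs.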

| SMILES | NHEJ repair efficiency (log10) |
| --- | --- |
| C=CCc1ccc(O)c(OC)c1 [Eugenol] | 0.027 |
| O=C1c2cccc(O)c2C(=O)c2c(O)cccc21 [1,8-Dihydroxyanthraquinone] | -0.286 |
| C[C@H]1O[C@@H](O[C@H]2CC[C@@]3(C)[C@@H](CC[C@]4(C)[C@@H]3C=CC3=C5CC(C)(C)CC[C@]5(CO)[C@H](O)C[C@]34C)[C@]2(C)CO)[C@H](O)[C@@H](O[C@@H]2O[C@H](CO)[C@@H](O)[C@H](O)[C@H]2O)[C@H]1O [Saikosaponin B2] | 0.0489 |
| COc1ccc(-c2cc(=O)c3c(O)c(OC)c(O)c(OC)c3o2)cc1 [Nevadensin] | -0.111 |
| C=C[C@@H]1[C@@H](O[C@@H]2O[C@H](CO)[C@@H](O)[C@H](O)[C@H]2O)OC=C(C(=O)OC)[C@@H]1CCOC(=O)c1cc(O)c(O)c(O)c1 [Cornuside I] | -0.0558 |
| O=c1oc2c(O)c(O)cc3c(=O)oc4c(O)c(O)cc1c4c23 [Ellagic acid] | 0.0142 |
| C[C@H]1[C@H](OC(=O)CCC(=O)O)O[C@@H]2O[C@@]3(C)CC[C@H]4[C@H](C)CC[C@@H]1[C@@]24OO3 [Artesunate] | -0.0268 |
| COc1cc2c(cc1OC)[C@@H]1Cc3ccc(OC)c(OC)c3CN1CC2 [Tetrahydropalmatine] | -0.0787 |
| COc1cc(C2Oc3cc([C@H]4Oc5cc(O)cc(O)c5C(=O)[C@@H]4O)ccc3OC2CO)ccc1O (stereo not given in full) [Silymarin Ⅱ] | -0.124 |
| COc1c(O[C@@H]2O[C@H](CO)[C@@H](O)[C@H](O)[C@H]2O)cc2oc(-c3ccc(O)cc3)cc(=O)c2c1O [Homoplantaginin] | 0.0189 ± 0.062 |
| O=C1O[C@H]2[C@@H]3OC(=O)c4cc(O)c(O)c(O)c4-c4c(O)c(O)c5oc(=O)c6c(c(O)c(O)c7oc(=O)c4c5c76)-c4c(cc(O)c(O)c4O)C(=O)OC[C@H]3OC(O)[C@@H]2OC(=O)c2cc(O)c(O)c(O)c2-c2c1cc(O)c(O)c2O (mixture of isomers) [Punicalagin] | -0.0664 |
| O=C(O)c1cc(O)c2c(c1)[C@H]([C@H]1c3cc(C(=O)O)cc(O)c3C(=O)c3c(O[C@@H]4O[C@H](CO)[C@@H](O)[C@H](O)[C@H]4O)cccc31)c1cccc(O[C@@H]3O[C@H](CO)[C@@H](O)[C@H](O)[C@H]3O)c1C2=O [Sennoside A] | 0.0438 |
| O=C(/C=C/c1ccc(O)c(O)c1)O[C@H](Cc1ccc(O)c(O)c1)C(=O)O [Rosmarinicacid] | -0.275 |
| Cc1cc(O)c2c(c1)C(=O)c1cc(O)cc(O)c1C2=O [Emodin] | -0.0237 |
| COC(=O)C1=CO[C@@H](O[C@@H]2O[C@H](CO)[C@@H](O)[C@H](O)[C@H]2O)[C@@H]2C(CO)=CC[C@H]12 [Geniposide] | -0.0355 |
| O=Cc1ccc(CO)o1 [5-Hydroxymethyl-2-furaldehyde (5-HMF)] | -0.174 |
| COc1ccc2cc3[n+](cc2c1OC)CCc1cc2c(cc1-3)OCO2 [Berberine hydrochloride] | -0.127 |
| COc1ccc(/C=C/C(=O)O)cc1O [Isoferulic acid] | 0.104 |
| CC(C)=C1C/C=C(\C)CC/C=C(\C)CC1=O [Germacrone] | 0.0003 |
| C=C(CCC=C(C)C)[C@H]1CC[C@]2(C)[C@@H]1[C@H](O)C[C@@H]1[C@@]3(C)CC[C@H](O)C(C)(C)[C@@H]3[C@@H](O[C@@H]3O[C@H](CO)[C@@H](O)[C@H](O)[C@H]3O)C[C@]12C [Ginsenoside Rk3] | 0.000935 |
| Oc1cc(O)c2c(c1)OC(c1ccc(O)c(O)c1)C(OC1(c3ccc(O)c(O)c3)Oc3cc(O)cc(O)c3C(O)C1O)C2 (stereo not given) [Procyanidins] | 0.0386 |
| COc1c(O)cc2occ(-c3ccc(O)cc3)c(=O)c2c1O [Tectorigenin] | -0.0657 |
| C=C(C)[C@@H]1CC[C@]2(C(=O)O)CC[C@]3(C)[C@H](CC[C@@H]4[C@@]5(C)CCC(=O)C(C)(C)[C@@H]5CC[C@]43C)[C@@H]12 [Liquidambaric Acid] | -0.0687 |
| COc1cc([C@@H]2[C@H]3CO[C@@]4(O)C(=O)[C@@H]2C=C([C@H]2Oc5cc(O)cc(O)c5C(=O)[C@@H]2O)[C@@H]34)ccc1O [Silydianin] | -0.0155 ± 0.092 |
| C[C@@H]1CC[C@]2(C(=O)O)CC[C@]3(C)C(=CC[C@@H]4[C@@]5(C)CC[C@H](O)[C@@](C)(CO)[C@@H]5CC[C@]43C)[C@@H]2[C@]1(C)O [Rotundic Acid] | -0.0308 |
